Screening results: PubChem BioAssay, Sanford-Burnham Center for Chemical Genomics
The list is not random: actives were taken first. Their share in the collection is about 1.8%.
pCIP destab: p/CIP protein destabilization. Q05BA5. F442A p/CIP-EGFP cells, EGFP fluorescence, 16 h. decrease of EGFP signal, % at 10 µM. 290,000 tested, 0.01% active;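 active = EGFP signal decrease of at least 30% at 10 µM or well 3 SD below plate mean, unless failing retest; inactive = the rest, including hits failing retest or dose response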
UBC9 SUMO inh: SUMOylation inhibition; HTRF SUMOylation assay, SAE1/SAE2 + UBC9, in vitro; P63279; AID 2006; 290,000 tested, 0.36% active; inhibition, % at 35 µM; in the data active = inhibition above about 50%, passing the limit was not always enough
Target sequence (P63279 whole entry, looked up): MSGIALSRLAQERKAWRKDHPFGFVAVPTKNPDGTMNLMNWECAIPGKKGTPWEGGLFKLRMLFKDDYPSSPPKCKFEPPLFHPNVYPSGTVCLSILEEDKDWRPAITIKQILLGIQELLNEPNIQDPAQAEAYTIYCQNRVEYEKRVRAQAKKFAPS
PHOSPHO1 block: blocks human PHOSPHO1 phosphatase activity | Q8TCT1 | inhibition, % at 13.3 µM | recombinant PHOSPHO1, absorbance phosphatase assay | 290,000 tested, 1.1% active; in the data active = inhibition above about 60%
Target sequence (Q8TCT1 whole entry, looked up): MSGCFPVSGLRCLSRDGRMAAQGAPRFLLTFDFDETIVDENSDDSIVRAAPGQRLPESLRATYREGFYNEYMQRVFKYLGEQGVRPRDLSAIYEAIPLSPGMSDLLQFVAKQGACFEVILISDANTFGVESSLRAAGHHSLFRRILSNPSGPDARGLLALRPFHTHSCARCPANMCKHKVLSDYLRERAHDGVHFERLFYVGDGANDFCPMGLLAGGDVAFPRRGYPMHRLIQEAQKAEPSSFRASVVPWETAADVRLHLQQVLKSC
NadD block: inhibitors of Staphylococcus aureus NadD | purified NadD enzyme, colorimetric absorbance read-out | inhibition, % at 20 µM | 360,000 tested, 0.78% active | AID 602399; in the data active = inhibition above about 26%
The depositor's hits bear a star; . = no result shown.

SMILES	pCIP destab	UBC9 SUMO inh	PHOSPHO1 block	NadD block
CC(C)C1C(C#N)=C(N)SC(N)=C1C#N	-20	-13	73*	-3
CCCC1=NN2C(=N)/C(=C\c3cc(C)n(Cc4ccccc4)c3C)C(=O)N=C2S1	-7	34	46	8
COCCNC(=O)/C(C#N)=C/c1cc(C(C)C)c(OC)cc1C	-2	6	61*	0
CCN1C(=O)/C(=C2/SC(C)=C(C)N2CC)SC1=S	-4	4	80*	8
COc1ccc(N2Cc3ccc(C(=O)N/N=C\c4ccc(O)cc4O)cc3C2)cc1	-6	66*	-24	.
O=C1N/C(=N/NC(=O)c2cccc3ccccc23)S/C1=C\c1ccccc1OCc1ccccc1	1	-18	28	82*
O=C(C1CC(=O)N(c2ccc3c(c2)OCCO3)C1)N1CCN(S(=O)(=O)c2ccccc2F)CC1 (centres undefined)	.	.	.	4
Cc1cccc(C(=O)N[C@H](C(=O)Nc2nccs2)C(C)C)c1	0	-5	3	0
C=CCSc1nnc(-c2cc(Br)ccc2N)c(=O)[nH]1	7	17	90*	2
COCCNC(=O)C1(C)CCCN(C(=O)c2ccc(OC)cc2OC)C1 (centres undefined)	.	.	.	2
CCN(CC)c1ccc(NC(=O)c2ccco2)cc1	-6	0	61*	-2
CCOc1ccc(/C=C2/SC(=O)NC2=S)cc1	-44	14	-5	1
CCc1c(C(=O)NNC(=S)NCC(C)C)csc1C	-1	-4	-7	7
O=C(Nc1nnc(COc2ccc(F)cc2)s1)c1cccs1	11	-2	38	5
CC(C)CC1=C/C(=C/c2ccc(-c3ccccc3)o2)C(=O)O1	-4	24	-5	74*
O=C(Nc1ccc(Cl)cc1)Nc1nnc(-c2ccncc2)s1	-7	-6	-23	19
Cc1ccc(S(=O)(=O)N2C[C@H]3C(=O)C[C@@H](c4ccc(Cl)cc4)N(S(=O)(=O)c4ccc(C)cc4)[C@H]3C[C@H]2c2ccccc2)cc1	.	.	.	21
CCOC(=O)C1(C)CCCN(C(=O)c2ccccc2C(F)(F)F)C1 (centres undefined)	.	.	.	-1
COc1ccc(/C=C(\NC(=O)c2ccccc2)C(=O)N/N=C/c2cccnc2)cc1	-7	10	2	-3
Cc1ccc(OCC(=O)Nc2ccc(N3CCN(C(=O)c4ccco4)CC3)cc2)cc1C	-18	-6	45	2
O=C1C(Cl)=C(N2CCCCC2)C(=O)C(Cl)=C1c1cnc(N2CCCCC2)s1	0	59*	-14	33*
O=C(Nc1ccc([N+](=O)[O-])cc1)OC1CCS(=O)(=O)C1 (centres undefined)	.	.	.	2
N#CC1=C(N)NC(SCC(=O)c2ccc(Br)cc2)=C(C#N)C12CCCCC2	2	-19	10	5
CCc1nc2c(OCc3cc(Cl)cc(Cl)c3)cccn2c1N(C=O)Cc1ccc(OC)cc1	.	.	.	9
CC(C)c1ccc(N2C(=O)CC(Sc3nc4ccccc4o3)C2=O)cc1 (centres undefined)	-18	6	-18	-1
SMILES	pCIP destab	UBC9 SUMO inh	PHOSPHO1 block	NadD block
O=C(CSc1nnc(CNc2ccc(F)cc2)n1Cc1ccco1)NC1CC1	-3	5	59	7
Cc1ccc2c(c1)c(=O)c1c3n2CCN(C(=O)CCl)C3CC1 (centres undefined)	10	47	80*	18
Cc1ccc(NC(=O)C(C)OC(=O)c2ccc(NS(=O)(=O)c3ccc(F)c(F)c3)cc2)cc1 (centres undefined)	7	-1	2	6
CCc1cc(C(=O)Nc2cc(S(=O)(=O)N3CCOCC3)ccc2N2CCN(CC)CC2)sc1C	.	.	.	-7
CCOc1ccc(N2CC(C(=O)Nc3ccc(S(=O)(=O)NCC4CCCO4)cc3)CC2=O)cc1 (centres undefined)	-1	3	35	0
COCCCn1c(=N)c(C(N)=S)cc2c(=O)n3cccc(C)c3nc21	.	.	.	28
COc1cc(/C=C/C(=O)O)ccc1O	.	.	.	-5
O=C(CSc1nnc(-c2ccccn2)n1Cc1ccco1)c1ccc(Cl)cc1	-14	-1	80*	13
CC(C)c1ccc(CN2CCN(C(=O)CCl)CC2)cc1	-11	15	62*	1
Cc1ccc(-c2n[nH]c(=S)n2/N=C/c2cccn2C)cc1	-1	14	27	5
O=C(CSc1ccc(-c2ccccn2)nn1)Nc1cccc(F)c1	-27	17	61*	3
CCOc1ccccc1-n1nnnc1SCC(=O)Nc1cc(C)on1	1	-10	62*	-3
COc1ccc(CCNc2nc(-c3sc(N)nc3C)cs2)cc1OC	-11	6	-23	30*
Cc1csc(-c2cc(C(=O)NCc3ccc(F)cc3)n[nH]2)c1	.	.	.	0
O=C(N/N=C/c1coc2ccccc2c1=O)c1ccccc1	4	4	34	5
Cc1c(C(=O)NNC(=O)c2csc(N3CCOCC3)n2)oc2ccccc12	.	.	.	7
Cc1nc(NCc2ccccc2)sc1C(=O)Nc1ccccc1	-7	12	68*	-4
Cc1ccc(NC(=C(C#N)C#N)c2ccccc2)cc1	.	.	.	1
Cc1cc(C)n2cc(CSc3nnc(N)s3)nc2n1	-9	22	71*	4
COC(=O)C(C)(C)ONC(=O)Nc1ccc([N+](=O)[O-])cc1	3	6	61*	-3
COc1ccc(CNc2cc(NCCCO)c([N+](=O)[O-])c3nonc23)cc1	-23	96*	23	-2
O=C(O)c1ccc(CN2C(=O)CSC2=S)cc1	-24	1	71*	-9
C#CCOCCOCCOCCNc1nc(N2CCN(C(=O)CCCCCCCCCCNC(=O)[C@H](CCCCN)n3cc(C[C@@H](C)CC)nn3)CC2)nc(N2CCN(C(=O)CCCCCCCCCCNC(=O)[C@H](CCCN=C(N)N)n3cc(C[C@@H](C)CC)nn3)CC2)n1	.	.	.	64*
Cc1cc2c3c([nH]c2cc1S(=O)(=O)N1CCC2(CC1)OCCO2)CC(C)(C)CC3=O	2	-10	-29	-4
CCn1cc(/C=C/C(=O)c2ccc(O)cc2)c(C)n1	-15	34	60*	-5
SMILES	pCIP destab	UBC9 SUMO inh	PHOSPHO1 block	NadD block
Cn1c(=O)n(C)c2cc([N+](=O)[O-])c(N3CCN(C(=O)c4ccc(Cl)cc4)CC3)cc21	-8	8	8	-1
O=C(Nc1nc2c(F)cccc2s1)C1CC1	-1	3	41	-1
CCOC(=O)c1c(S(=O)(=O)Nc2ccccn2)c(C)n(C)c1C	5	-6	65*	3
Cc1nn(CC(=O)Nc2cccc(Cl)c2)c(=O)c2cc(-c3ccccc3)nn12	-5	20	65*	5
Cn1c(=O)c2c(nc(OC3CCCC3)n2C)n(C)c1=O	.	.	.	-1
COc1ccc(/C=N/Nc2nc(-c3cccc(S(=O)(=O)N4CCCC4)c3)cs2)cc1OC	-11	10	-21	12
Cc1ccc2nc(-c3ccc(C#N)cc3)c(Cc3ccccc3)n2c1	.	.	.	8
Cc1oc(-c2ccc(Cl)cc2)cc1-c1nn2c(-c3ccco3)nnc2s1	-6	35	92*	.
